This is part of a sample that, as a whole, favours compounds with a hit. Of some 79,000 tested, about 15% had one in any assay. Rule as the data show it: active = growth inhibition above about 70%; inactive = the rest.
How the values were obtained:
[1] = NCI Yeast Anticancer Drug Screen. Data for the rad50 strain (AID 155);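 also: 0% = growth of vehicle-only cultures of the same strain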; details: S. cerevisiae rad50 strain growth inhibition; at 50.0 µM; hits give high values
Outline: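 DNA repair mutant yeast, compound exposure, growth read-out; inhibition is taken relative to vehicle.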

[2] = NCI Yeast Anticancer Drug Screen. Data for the mec2-1 strain (AID 157); details: S. cerevisiae mec2-1 strain, at 50.0 µM, hits give high values
Outline: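 Mutant yeast (mec2-1) grown with compound; growth inhibition relative to vehicle control reported.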

[3] = NCI Yeast Anticancer Drug Screen. Data for the sgs1 mgt1 strain (AID 161);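 also: 0% = growth of cultures given vehicle only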; details: S. cerevisiae sgs1 mgt1 strain, at 50.0 µM, hits give high values
Outline: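 Growth of a repair-deficient yeast mutant was monitored after compound treatment and expressed as inhibition relative to vehicle-treated cultures.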

[4] = NCI Yeast Anticancer Drug Screen. Data for the cln2 rad14 strain (AID 165);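 also: 0% = growth equal to vehicle treated cultures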; details: S. cerevisiae cln2 rad14 strain, at 50.0 µM, hits give high values
Outline: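 Readout is yeast growth inhibition versus vehicle-treated controls, using a strain with cln2 and rad14 alterations exposed to compound.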

[5] = NCI Yeast Anticancer Drug Screen. Data for the bub3 strain (AID 167); details: S. cerevisiae bub3 mutant strain, at 50.0 µM, hits give high values
Outline: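 In this screen, a yeast mutant lacking normal mitotic checkpoint function is challenged with compound. Relative growth versus vehicle gives the inhibition value.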

[6] = NCI Yeast Anticancer Drug Screen. Data for the mlh1 rad18 strain (AID 175); details: S. cerevisiae mlh1 rad18 strain growth inhibition; at 50.0 µM; hits give high values
Outline: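 Genetically defined yeast (DNA repair-deficient) exposed to compounds; growth inhibition determined relative to vehicle.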

Measured: growth inhibition

OC1CCCCC12CC2 (stereo unspecified)
inactive: [1] 3.85% | [2] 1.5% | [3] 5% | [4] -3.55% | [5] -15.2% | [6] -3.2%

FC(F)(F)c1cc(NC(=S)SCc2ccc(Cl)cc2)ccc1Cl
inactive: [1] 22.8% | [2] 8.7% | [3] 16.2% | [4] 14.6% | [5] 13.6% | [6] 11.2%

O=C(CCC(=O)NO)NO
inactive: [1] 1.4% | [2] -12.6% | [3] 4.75% | [4] -17.7% | [5] -20.9% | [6] -15.9%

CCOC(=O)N1CCN(c2c(N)nc(C)[nH]c2=O)CC1
inactive: [1] -49.6% | [2] -20.9% | [3] -55.3% | [4] -14.8% | [5] 19.1% | [6] -58.5%

CC(C)(C)N[P+](Cc1ccc(C[P+](NC(C)(C)C)(NC(C)(C)C)c2ccccc2)cc1)(NC(C)(C)C)c1ccccc1
inactive: [1] -3.05% | [2] -10.1% | [3] -0.9% | [4] -13.5% | [5] -2.1% | [6] 5.45%

CC(=O)OC1CCC2C(C)(CCC3C2(C)CCC2(C)C4CC(C)(C)CCC4(C)CCC32C)C1C (stereo unspecified)
inactive: [1] -15.1% | [2] -6.25% | [3] -11.8% | [4] -38.1% | [5] -0.05% | [6] -11.8%

CCOC(CN(Cc1ccccc1)CC(OCC)OCC)OCC
inactive: [1] 12.7% | [2] 8.15% | [3] 12.9% | [4] 5.85% | [5] 9.8% | [6] -4%

CC1CCC2C(C(=O)O[C@H]3C4CCO[C@@H](OC5OC(CO)C(O)C(O)C5O)C4[C@@]4(CO)O[C@@H]34)=CO[C@@H](OC3OC(CO)C(O)C(O)C3O)C12 (stereo partly specified)
inactive: [1] 16.4% | [2] -9.6% | [3] 5.9% | [4] 22.2% | [5] 22.6% | [6] 19.6%

CCOC(=O)c1ccc(NC(=S)NC(=O)c2cccs2)o1
inactive: [1] 43.4% | [2] 49.8% | [3] 39.4% | [4] 36.1% | [5] 31.2% | [6] 63.4%

O=C(Cl)c1cc(C(=O)Cl)cc(C(=O)Cl)c1
inactive: [1] -28.6% | [2] -51.2% | [3] -24.2% | [4] 7.15% | [5] -28.4% | [6] -28.6%

NNC1=Nc2ccc(Cl)cc2C(=S)N2CSCC12 (stereo unspecified)
inactive: [1] -1.05% | [2] -3.1% | [3] -11.7% | [4] -11.8% | [5] -8.95% | [6] 9.25%

CC(C)NCCO
inactive: [1] 23.1% | [2] -3% | [3] -1.85% | [4] 21.2% | [5] 0.3% | [6] 12.3%

[N-]=[N+]=NC1(Cc2ccccc2)C(=O)c2cccc3c2N(CCC3)C1=O (stereo unspecified)
inactive: [1] 4.25% | [2] 8.55% | [3] -0.65% | [4] 16.2% | [5] 25.7% | [6] -11.2%

CC(=O)C1=C(O)C(Cc2ccccc2)NC1=O (stereo unspecified)
inactive: [1] 11.9% | [2] -0.2% | [3] 1.95% | [4] -37.1% | [5] -18.4% | [6] 10.7%

C[N+](C)(C)C1=CC=CC=C1.Br[Br-]Br
inactive: [1] 22.5% | [2] -29.6% | [3] 0.15% | [4] 4.7% | [5] 11.6% | [6] -2.25%

CC(Sc1ccccc1)C(CO)(CO)[N+](=O)[O-] (stereo unspecified)
inactive: [1] -15.1% | [2] 1.8% | [3] 28.4% | [4] 9.4% | [5] -14.6% | [6] 28.4%

CCCCCCCCCSCCS
inactive: [1] -14.1% | [2] 7.4% | [3] 2% | [4] -16.2% | [5] -19.4% | [6] -22.2%

CCCSc1ncnc2c1ncn2COC(=O)NC
inactive: [1] 15.1% | [2] -11.4% | [3] 5.2% | [4] 5.15% | [5] 11.3% | [6] -2.8%

Cn1c(=O)c2[nH]c(Br)nc2n(C)c1=O
inactive: [1] -12% | [2] -13.4% | [3] 5.4% | [4] -4.25% | [5] 13.3% | [6] -12.2%

C[N+]1(C)C2CCC1CC(OC(=O)C(O)c1ccccc1)C2 (stereo unspecified)
inactive: [1] -6.8% | [2] -54.4% | [3] -5.1% | [4] -4.85% | [5] -13.8% | [6] -4.8%

CC(Oc1ccc([N+](=O)[O-])cc1)c1ccccc1 (stereo unspecified)
inactive: [1] -21.6% | [2] -0.55% | [3] -3.7% | [4] -37.1% | [5] -23.4% | [6] 1.4%

From PubChem BioAssay (NCI)
